From PubChem
Sm TGR inh – qHTS Assay for the Inhibitors of Schistosoma Mansoni Peroxiredoxins | Schistosoma mansoni thioredoxin glutathione reductase (TGR), Q962Y6 | purified TGR, DTNB reduction, TNB absorbance 405 nm | Potency, µM (top dose mostly 114 µM), inactives show at the highest dose activity change, negative = inhibition, actives largely listed as inhibitors | 360,000 compounds, 3% hits | AID 485364, 2010; note: potency is the fitted concentration of half-maximal effect; % is set by controls: 0 for no effect and ±100 for the full control effect; nearly all actives have a fitted effect of over 60% in size
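TGR 20 nM + NADPH 100 uM (dispensed conc.), cpd preinc 15 min RT; start with NADPH (500 uM addition) then DTNB (15 mM addition). Kinetic TNB absorbance, 405 nm filter. Four-parameter Hill fit across titration.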
RE007 growth inh – qHTS Assay for Inhibitors of the HIV-1 protein Vpr | S. pombe RE007 Vpr strain, BacTiter-Glo ATP luminescence, 24 h | Potency, µM (series often up to 92.2 µM), inactives show top-dose activity change, negative = less growth, hits mostly inhibitors | 360,000 compounds, 0.21% hits; active = well fitted falling curve with a large enough effect; inconclusive = small, poorly fitted or top-dose-only effect; inactive = no such curve, though single readings can be large or run the other way; note: potency is the fitted concentration of half-maximal effect; % is set by controls: 0 for no effect and ±100 for the full control effect; nearly all actives have a fitted effect of over 50% in size
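Fission yeast RE007 carrying one integrated HIV-1 vpr copy, seeded at OD 0.01 in PMG+AL medium with 23 nL pinned compound. Grown 24 h at 30 degrees; viability read by BacTiter-Glo luminescence after 5 min.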
AmpC detergent – qHTS Inhibitors of AmpC Beta-Lactamase (assay with detergent); 370,000 compounds, 0.041% hits; P00811; AmpC hydrolysis of nitrocefin, absorbance 480 nm, 0.01% Triton; Potency, µM (highest dose often 114 µM), for the others: at the highest dose activity change, negative = inhibition, usual class: inhibitors;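 note: potency is the fitted concentration of half-maximal effect; 0% = no-compound wells and -100% = no-enzyme wells; nearly all actives have a fitted effect of over 25% in size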
Target sequence (P00811 whole entry, looked up): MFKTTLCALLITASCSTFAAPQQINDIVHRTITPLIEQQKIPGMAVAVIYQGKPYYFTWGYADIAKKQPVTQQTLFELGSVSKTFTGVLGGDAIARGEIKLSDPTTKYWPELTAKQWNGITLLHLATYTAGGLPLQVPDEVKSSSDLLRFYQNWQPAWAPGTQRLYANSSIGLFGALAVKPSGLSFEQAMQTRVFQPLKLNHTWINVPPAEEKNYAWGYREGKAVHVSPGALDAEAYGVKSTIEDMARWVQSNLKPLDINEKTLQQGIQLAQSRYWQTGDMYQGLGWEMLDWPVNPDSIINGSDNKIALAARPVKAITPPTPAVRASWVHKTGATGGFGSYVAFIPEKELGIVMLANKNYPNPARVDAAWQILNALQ
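AmpC (5.3 nM in the dispensed reagent) in 20 mM phosphate pH 7.0 with 0.01% (detergent screen) or 0.0001% Triton X-100 was preincubated with compounds for 15 min at room temperature. Nitrocefin was then added from an 800 uM solution, and hydrolysis was followed at 480 nm.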
AmpC no deterg – qHTS Inhibitors of AmpC Beta-Lactamase (assay without detergent); AID 485341, 2010; AmpC nitrocefin hydrolysis, absorbance 480 nm, 0.0001% Triton; 330,000 compounds, 0.52% hits; Potency, µM (doses to about 57.1 µM), for inactives: at the top dose activity change, negative = inhibition, actives largely listed as inhibitors; P00811;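 note: potency is the fitted concentration of half-maximal effect; plate controls were no compound for no effect and no enzyme for full effect; nearly all actives have a fitted effect of over 20% in size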
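20 mM phosphate pH 7.0 + 0.01% (detergent screen) or 0.0001% Triton X-100; 5.3 nM AmpC reagent; cpd preinc 15 min RT; nitrocefin (800 uM stock) to start; A480 q20 s × 4 min; Activity was normalised to no-enzyme and no-compound control wells.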
Tb PYK inh – qHTS of Trypanosoma Brucei Inhibitors; pyruvate kinase (Trypanosoma brucei), Q57TT1; TbPYK enzyme, Kinase-Glo Plus ATP luminescence, 45 min; Potency, µM (series often up to 76.8 µM), for the others: at the highest dose activity, negative = inhibition, actives largely listed as inhibitors; 410,000 compounds, 0.12% hits; AID 624173, 2012; note: potency is the fitted concentration of half-maximal effect; % is set by controls: 0 for no effect and ±100 for the full control effect; nearly all actives have a fitted effect of over 50% in size
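Glycolytic pyruvate kinase of T. brucei was incubated with substrate, test compound and 130 uM ADP for 45 minutes at room temperature. Luminescent Kinase-Glo Plus signal was measured after 10 minutes.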
SARS PLpro yeast-1 – qHTS of Yeast-based Assay for SARS-CoV PLP. S. cerevisiae expressing SARS-CoV PLpro, growth rescue. 330,000 compounds, 0.19% hits. AID 485353, 2010. Potency, µM (top dose mostly 32.9 µM), for the others: at the highest dose activity, positive = growth rescue, actives largely listed as activators; calls by dose curve; note: potency is the fitted concentration of half-maximal effect; 0% is about no effect; nearly all actives have a fitted effect of over 55% in size
SARS PLpro yeast-2 – qHTS of Yeast-based Assay for SARS-CoV PLP: Hit Validation; calls only; 1,000 compounds, 19% hits; yeast expressing SARS-CoV PLpro, growth phenotype rescue; AID 652038, 2013; shares compounds with SARS PLpro yeast-1; call rule not given here
* marks the source's active call; other numbers are inactive results; i = inactive; u = inconclusive; x = no result given; + = active, no number; [ ] = remark or other dose. Hits are enriched below; roughly 3.3% of the tested compounds scored in any of these assays. Unless noted, calls come from the whole dose curve; as a rule, active = well fitted curve in the direction sought with a large enough effect; inconclusive = small, poorly fitted or top-dose-only effect, or another doubt; inactive = no such curve, though single readings can be large; an effect the other way counts as inactive or inconclusive.

SMILES | Sm TGR inh | RE007 growth inh | AmpC detergent | AmpC no deterg | Tb PYK inh | SARS PLpro yeast-1 | SARS PLpro yeast-2
Cc1ccc(C)c(NC(=O)CCc2c(C)n(C)c3cc(-c4ccccc4C)nn3c2=O)c1 | -7% | x | 2% | x | 2% | x | x
Cc1cccc(C(c2sc3nc(-c4ccco4)nn3c2O)N2CCN(c3ccccc3F)CC2)c1 (stereo not drawn) | -1% | x | 4% | x | 3% | x | x
O=C(c1ccccc1)N1N=C(c2ccccc2)CC1c1ccccc1O (stereo not drawn) | -7% | -12% | -3% | u | u | -4% | x
CCN(CC)C(=O)[C@@H]1C=C2c3cccc4[nH]cc(c34)C[C@H]2N(C)C1 | x | x | x | x | -7% | x | x
COc1ccc(OC)c(S(=O)(=O)N2CCN(c3ccccc3)CC2)c1 | -4% | 6% | u | -8% | -6% | -14% | x
Cc1ccc(SCC(=O)NCc2ccco2)cc1 | u | -2% | 1% | -30% | -3% | -18% | x
Cc1c(C(=O)NC(=S)Nc2ccccc2N2CCCC2)cccc1[N+](=O)[O-] | -11% | 7% | 0% | -39% | -10% | 7.1µM* | +
CC(=O)c1ccc(NC(=O)c2noc(C(C)C)c2[N+](=O)[O-])cc1 | -33% | -9% | 0% | -31% | 0% | -5% | x
Cc1ccc(C(=O)COC(=O)COc2ccccc2[N+](=O)[O-])s1 | -16% | 26% | -3% | -32% | 5% | 4% | x
Cc1cc2oc3c(c(=O)c2cc1C)C(c1ccc(C(C)C)cc1)N(c1nc(C)c(C)s1)C3=O (stereo not drawn) | 3% | x | 11% | x | -4% | x | x
O=C(N/N=C/c1c(O)n(Cc2ccccc2)c(=O)[nH]c1=O)c1ccccc1O | 25µM* | 16% | -12% | -37% | -4% | 10µM* | i
C[C@@H]1C[C@H]2[C@@H]3CCC4=CC(=O)C=C[C@]4(C)[C@@]3(F)[C@@H](O)C[C@]2(C)[C@H]1C(=O)CO | -21% | 8% | 0% | 22% | 5% | 10µM* | i
CCNC(=O)C1CCCN(c2nn3cc(-c4ccc(C)cc4)nc3s2)C1 (stereo not drawn) | 1% | x | 5% | x | 0%[15.4 µM] | x | x
CCOc1ccc(/C=c2\sc3nc(-c4ccco4)nn3c2=O)cc1OCC | u | -20% | -5% | -20% | -2% | 2% | x
Cn1c2ccccc2c2c(C(=O)O)cn(C3CCCC3)c(=O)c21 | 2% | -2% | u | -9% | 0% | 3% | x
O=C(O)c1cc(C2CC2)nn1-c1ccccc1 | -24% | 1% | -9% | -24% | -2% | u | i
Cc1ccc(SC(C)C(=O)Nc2c(C)n(C)n(-c3ccccc3)c2=O)cc1 (stereo not drawn) | 3% | 22% | 3% | -7% | -6% | u | +
C/C(=N\NC(=O)c1cc(-c2cccnc2)nc2ccccc12)c1ccc(O)cc1O | -10% | 7% | -4% | -11% | -9% | u | i
COc1ccc(/C=C/C(=O)Nc2ccc(OC)nc2)cc1 | 7% | 11% | -5% | -1% | -1% | -76% | x
CC1(C)CC(NC(=O)c2ccccc2)CC(C)(C)N1 | 9% | 2% | -14% | -26% | -4% | 10% | x
CC1=C(C(=O)N2CCc3ccccc32)C2(CCC(C)CC2)OC1=O (stereo not drawn) | 0% | -11%[3.69 µM] | -6% | 30% | x | u | i
O=C(Cn1c(=O)n2nc(-c3cccc(F)c3)nc2c2ccccc21)N1CCN(c2ccc(F)cc2)CC1 | 16% | x | -1% | x | 2% | x | x
Cc1cc2nc(-c3ccc(NC(=O)c4ccc(OCC(C)C)cc4)cc3)oc2cc1C | -2% | x | 17% | x | -13% | x | x
CC(=O)N(C)Cc1ccc(C(=O)CCl)cc1 | 11µM* | 11% | 0% | -9% | -3% | 7.9µM* | +
CC1(C)OCC(C2CC(c3ccccc3)NS(=O)(=O)O2)O1 (stereo not drawn) | 0% | 12% | -8% | -15% | 1% | -4% | x
SMILES | Sm TGR inh | RE007 growth inh | AmpC detergent | AmpC no deterg | Tb PYK inh | SARS PLpro yeast-1 | SARS PLpro yeast-2
COc1ccccc1NC(=O)CN1CCN(CC(=O)Nc2cc(C)ccc2OC)CC1 | -8% | 1% | -2% | -1% | -22% | 2% | x
COc1cc(OC)c(OC)cc1CN1CCc2nc(N3CCN(c4ccccc4F)CC3)ncc2C1 | -5% | x | -6% | x | -6% | x | x
Cc1ccc(S(=O)(=O)Nc2cccc(-c3ccc(N4CCCCC4)nn3)c2)s1 | 1% | x | 13% | x | 5% | x | x
CCOc1ccc(S(=O)(=O)NCCC(=O)NCCOc2ccccc2)cc1 | -9% | 27% | -10% | -11% | 1% | u | i
CCCC(=O)NC(c1ccc(N(C)C)cc1)c1ccc2cccnc2c1O (stereo not drawn) | -5% | u | u | 34% | 1% | 7.1µM* | u
Cc1ccc(CNC(=O)/C=C/c2ccc(Br)o2)cc1 | 8.9µM* | -7% | u | -57% | -17% | x | i
CCN(CC)CCCN1C=C2C(=O)C(C)(OC(=O)C3CCCC3)C(=O)C(c3ccccc3)=C2C=C1CCCC(=O)OC (stereo not drawn) | u | -16% | -6% | 98% | -5% | 0% | x
CCn1nnc(-c2ccccc2NS(=O)(=O)c2ccc(S(=O)(=O)N(C)C3CCCCC3)cc2)n1 | 0% | 2% | -6% | -13% | 0% | u | +
Clc1nc2sccn2c1/C=N/n1cnc2ccccc21 | 7%[11.4 µM] | 3% | 6% | -4% | -2% | u | i
CCN(CC)S(=O)(=O)c1ccc2c(c1)N(CC(=O)Nc1ccc(Cl)cc1)C(=O)C1CCCN21 (stereo not drawn) | u | x | 0% | x | -10% | x | x
O=C(Cc1ccccc1[N+](=O)[O-])NCc1ccc(Cl)cc1Cl | -4% | 30% | 0% | -8% | 2% | u | i
O=C(COC(=O)/C=C/c1cccs1)Nc1nc(-c2ccccc2)cs1 | 22µM* | 10% | -8% | -24% | 6% | 14µM* | +
COCCCNC(=O)c1cccc(S(=O)(=O)N2CC3(C)CC2CC(C)(C)C3)c1 (stereo not drawn) | -2% | 2% | u | 95% | 0% | -8% | x
O=C(Nc1nc(-c2ccccn2)cs1)C1COc2ccccc2O1 (stereo not drawn) | 18% | u | 2% | -12% | -2% | u | +
NC(=S)N/N=C/c1ccc2ccccc2c1 | -14% | 3% | -6% | -14% | -18% | 5.6µM* | +
COc1ccc2oc(C(=O)OCC(=O)N(C)CC(=O)Nc3ccc(F)cc3)c(C)c2c1 | 4% | -18% | 1% | 22% | 0% | u | i
